Screens as filed in PubChem.
This is a sample that favours compounds with a hit; in the whole collection about 2.7% have one here.
HSP90 inh = blocks HSP90-mediated luciferase refolding in reticulocyte lysate | hit rate 0.91% among 290,000 | inhibition, % at 5.6 µM | Rabbit reticulocyte lysate, luciferase refolding luminescence, 3 h;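 active means inhibition above the screen-wide mean plus 3 SD, computed separately per campaign, cut at about 16% in these data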;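 further: inhibitors lower the luminescence because luciferase stays unfolded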
SENP8 block-1 = inhibitors of human SENP8 protease. Q96LD8. inhibition, % at 20 µM. hit rate 0.64% among 360,000. recombinant SENP8, Nedd8 substrate fluorescence; in the data active means inhibition mostly above about 40%, no sharp cut-off; inactive means mostly below about 27%
SENP8 block-2 = inhibitors of human SENP8 protease. inhibition, % at 10 µM. purified SENP8, Z-RLRGG-aminoluciferin cleavage, luminescence. Q96LD8. hit rate 1.2% among 330,000; in the data active means inhibition above about 50%
SENP7 block = SENP7 protease inhibition; Q9BQF6; recombinant SENP7, Z-RLRGG-aminoluciferin luminescence, 40 min; inhibition, % at 5 µM; hit rate 1.5% among 330,000; AID 434973;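 active means inhibition above about 50% at the single test dose, limit read from the data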
Target sequence (Q9BQF6 706-1050 limits assumed): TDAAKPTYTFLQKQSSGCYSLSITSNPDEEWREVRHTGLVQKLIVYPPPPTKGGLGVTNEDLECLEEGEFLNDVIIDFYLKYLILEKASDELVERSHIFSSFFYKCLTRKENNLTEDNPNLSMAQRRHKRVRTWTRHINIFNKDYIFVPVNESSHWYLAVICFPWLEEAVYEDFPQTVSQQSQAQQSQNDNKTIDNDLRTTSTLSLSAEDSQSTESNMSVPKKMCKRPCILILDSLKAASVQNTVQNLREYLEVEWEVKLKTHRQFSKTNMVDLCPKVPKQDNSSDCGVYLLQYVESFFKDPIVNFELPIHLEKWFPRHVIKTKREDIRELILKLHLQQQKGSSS
SENP6 block = SENP6 protease inhibition | inhibition, % at 10 µM | hit rate 1.8% among 330,000 | Q9GZR1 | Recombinant SENP6 catalytic domain, aminoluciferin luminescence | AID 2599;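 active means inhibition above about 50% at the single tested dose, limit read from the data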
SENP8 confirm = human SENP8 inhibition, confirmed | shares compounds with SENP7 block | Recombinant SENP8, Z-RLRGG-aminoluciferin luminescence, 60 min | inhibition, % at 12.5 µM | hit rate 40% among 6,200;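 active means mean inhibition across replicates above about 50%, limit read from the data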
SENP6 confirm = human SENP6 inhibition, confirmed. shares compounds with SENP7 block. hit rate 58% among 6,200. recombinant SENP6, Z-RLRGG-aminoluciferin luminescence. inhibition, % at 12.5 µM
SENP7 confirm = human SENP7 inhibition, confirmed. shares compounds with SENP7 block. recombinant SENP7, Z-RLRGG-aminoluciferin luminescence, 40 min. inhibition, % at 12.5 µM. hit rate 69% among 6,200. AID 488917
Casp3 SENP sel = caspase-3 inhibition (SENP selectivity assay) | shares compounds with SENP7 block | purified caspase-3, Z-DEVD-aminoluciferin luminescence, 60 min | inhibition, % at 12.5 µM | hit rate 60% among 6,200 | AID 488918;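 active means mean inhibition above about 50%, limit read from the data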
Target sequence (P42574 28-227 limits assumed): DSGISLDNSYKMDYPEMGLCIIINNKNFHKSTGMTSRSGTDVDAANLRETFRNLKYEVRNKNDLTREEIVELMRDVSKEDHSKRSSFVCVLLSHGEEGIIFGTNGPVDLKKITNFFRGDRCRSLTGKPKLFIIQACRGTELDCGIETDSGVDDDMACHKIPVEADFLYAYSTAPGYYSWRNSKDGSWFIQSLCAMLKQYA
SENP luc ctr = luminescence interference (SENP counter-screen) | shares compounds with SENP7 block | Pre-incubated SENP8/Z-RLRGG-aminoluciferin, luciferase luminescence interference | inhibition, % at 12.5 µM | hit rate 39% among 6,200;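 active means mean inhibition above about 50% when retested at one dose, limit read from the data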
Hits are given with their value; 0 = inactive; - = not tested or not shown.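 How the source made its calls, unless noted: active means mean inhibition above about 50% in the one-dose retest (limit read from the data); inactive means the rest.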

SMILES | HSP90 inh | SENP8 block-1 | SENP8 block-2 | SENP7 block | SENP6 block | SENP8 confirm | SENP6 confirm | SENP7 confirm | Casp3 SENP sel | SENP luc ctr
CCc1sc(C(=O)N2CCc3ccccc32)cc1C | 0 | 0 | 93 | 97 | 96 | 96 | 97 | 102 | 95 | 86
CCOCCCNC(=O)c1c(C)[nH]c(C(=O)OCC)c1C | 0 | 0 | 0 | 0 | 0 | - | - | - | - | -
C(=N\N=C\c1cccs1)/c1cccs1 | 0 | 0 | 0 | 52 | 57 | 0 | 61 | 87 | 62 | 0
Cc1nc(NC(=O)c2c(-c3ccccc3)noc2C)sc1C(=O)N(C)C | 0 | 0 | 0 | 0 | 0 | - | - | - | - | -
O=C(Nc1ccc(OC(F)(F)F)cc1)c1[nH]ncc1[N+](=O)[O-] | 0 | 0 | 55.8 | 0 | 71.5 | 70.2 | 67.7 | 88.0 | 58.7 | 70.1
Cc1occc1C(=O)Nc1cccc2ccccc12 | 0 | 0 | 91.1 | 95.0 | 96.3 | 0 | 95.5 | 101.6 | 91.4 | 93.5
COc1ccc(-n2nc(C(=O)NCc3ccco3)c3c4ccccc4n(C)c3c2=O)cc1Cl | 0 | 0 | 0 | 0 | 0 | - | - | - | - | -
Cc1cc(C)c2sc(N(CCCN(C)C)C(=O)c3ccc(S(=O)(=O)N(C)C4CCCCC4)cc3)nc2c1 | - | 0 | 0 | 0 | 0 | - | - | - | - | -
CN(C)c1ccc(-c2nnc(-c3cccs3)o2)cc1 | 0 | 0 | 60 | 79 | 72 | 0 | 51 | 76 | 0 | 0
Nc1cccnc1Sc1cccc(Cl)c1 | 0 | 0 | 0 | 0 | 61 | 0 | 0 | 0 | 0 | 0
Cc1ccc(SC/C(O)=C(\C#N)c2nc3ccccc3s2)cc1 | 0 | 0 | 0 | 0 | 71 | 0 | 0 | 0 | 0 | 0
COc1ccc2nc(-c3ccc(F)cc3)sc2c1 | - | 0 | 74 | 97 | 97 | 95 | 97 | 101 | 95 | 78
Cc1occc1C(=O)O/N=C(\N)c1ccc(Cl)cc1 | 0 | 0 | 0 | 61 | 53 | 0 | 0 | 74 | 69 | 58
Cc1sc(NC(=O)c2ccc(Cl)s2)c(C(N)=O)c1C | 0 | 0 | 0 | 52 | 60 | 0 | 0 | 0 | 0 | 0
CCOc1cccc(/C=C/c2ccc3cccc(O)c3n2)c1O | 0 | 0 | 55 | 64 | 0 | 0 | 59 | 85 | - | 0
COc1cccc(NC(=O)Nc2cccc(C(=O)O)c2)c1 | 77 | 0 | 90 | 93 | 0 | 95 | 95 | 101 | 90 | 94
Cc1onc(-c2ccccc2Cl)c1C(=O)N(C)C1CCCCC1 | 0 | 0 | 0 | 0 | 0 | - | - | - | - | -
C/C(=N/NC(=O)c1cccs1)c1c(C)[nH]n(-c2nc3ccccc3s2)c1=O | 0 | 0 | 93 | 99 | 97 | 90 | 81 | 94 | 98 | 66
Cc1cccc(NC(=O)NC(=O)c2ccccc2)n1 | 0 | 0 | 0 | 54 | 0 | 0 | 0 | 0 | 0 | 0
O=C(CSc1ccc(-c2ccc(F)cc2)nn1)N1CCCCC1 | 0 | 0 | 0 | 63 | 68 | 0 | 0 | 78 | 80 | 58
Oc1ccc(/C=C/c2ccnc3ccccc23)cc1 | 0 | 0 | 0 | 0 | 61 | 0 | 0 | 74 | 0 | 0
O=C(N/N=C/c1ccc(OC2CSC2)cc1)c1ccccc1 | 0 | 0 | 52 | 0 | 62 | 0 | 0 | 0 | 0 | 0
COc1cccc(C(=O)N/N=c2\sc3ccccc3n2C)c1 | 0 | 0 | 0 | 0 | 0 | - | - | - | - | -
CCn1cc(CNC(=O)CSc2nc(-c3ccc(OC)c(OC)c3)cc(C(F)(F)F)n2)c(C)n1 | 0 | 0 | 0 | 0 | 0 | - | - | - | - | -
NC(=O)C1CCCN(C(=O)c2[nH]c(C(F)(F)F)nc2-c2ccccc2)C1 (configuration not stated) | - | 0 | - | - | - | - | - | - | - | -
SMILES | HSP90 inh | SENP8 block-1 | SENP8 block-2 | SENP7 block | SENP6 block | SENP8 confirm | SENP6 confirm | SENP7 confirm | Casp3 SENP sel | SENP luc ctr
Cc1ccc2sc(NC(=O)c3ccc(N4C(=O)CCC4=O)cc3)nc2c1C | 0 | 0 | 0 | 0 | 0 | - | - | - | - | -
CCc1nnc(NC(=O)CSc2nc3c(cc2C#N)CCC3)s1 | 0 | 0 | 0 | 0 | 0 | - | - | - | - | -
CCOC(=O)c1nn(-c2ccc(C)cc2)c(=O)c2c(N)scc12 | 0 | 0 | 0 | 0 | 0 | - | - | - | - | -
CCN1CCCC1CNC(=O)Cn1nc(C)n2c(cc3cc(F)ccc32)c1=O (configuration not stated) | 0 | 0 | 0 | 0 | 0 | - | - | - | - | -
CCOC(=O)c1nn(-c2ccccc2C)c(=O)c(C#N)c1C | 0 | 0 | 0 | 0 | 0 | - | - | - | - | -
CCCCC#Cc1ccc2c(c1)COc1c3ccccc3nn1-2 | - | 0 | 79 | 81 | 85 | 0 | 0 | 0 | 67 | 0
COC(=O)c1c[nH]n2c(=O)c(Cl)c(C)nc12 | 0 | 0 | 0 | 54 | 64 | 66 | 57 | 86 | 88 | 66
O=C(Cn1nnc(-c2ccccc2)n1)Nc1ccc2c(c1)OCO2 | 0 | 0 | 0 | 0 | 0 | - | - | - | - | -
Cc1[nH]nc(SCC(=O)N2CCOCC2)c1[N+](=O)[O-] | 0 | 0 | 0 | 0 | 0 | - | - | - | - | -
CN(Cc1cnn(C)c1)Cc1nc(Cc2ccccc2Cl)no1 | 0 | 0 | 0 | 0 | 0 | - | - | - | - | -
CC(C)(C)c1ccc(C(=O)NC(=O)COC(=O)c2ccco2)cc1 | - | 0 | 0 | 0 | 0 | - | - | - | - | -
COc1cc(/C=N/NC(=O)c2ccoc2C)cc(OC)c1OC | 0 | 0 | 0 | 0 | 0 | - | - | - | - | -
O=C1C(=C(O)c2ccccc2)C(=O)c2ccccc21 | 0 | 66 | 0 | 0 | 74 | 0 | 0 | 0 | 0 | 0
O=C(O)C1CCCN1C(=O)Nc1ccc(Cl)cc1 (configuration not stated) | 0 | 0 | 0 | 0 | 0 | - | - | - | - | -
COc1cccc(NC(=O)Nc2cccnc2)c1 | 0 | 0 | 0 | 0 | 0 | - | - | - | - | -
CCOC(=O)COc1ccc2c3c(c(=O)oc2c1)CCCC3 | 0 | 0 | 0 | 0 | 0 | - | - | - | - | -
O=C(NNc1cc(N2CCOCC2)nc(N2CCOCC2)n1)c1ccc(Cl)c(Cl)c1 | 0 | 0 | 0 | 0 | 0 | - | - | - | - | -
CCOC(=O)C1CN(S(=O)(=O)c2ccc(OC)cc2)c2ccccc2O1 (configuration not stated) | 0 | 0 | 0 | 0 | 0 | - | - | - | - | -
Cc1ccc(/C=C2\OC(=O)c3ccccc32)cc1 | 0 | 0 | 55.9 | 86.4 | 67.9 | 0 | 0 | 0 | 0 | 0
O=C(O)c1ccc(-c2noc(-c3cccc(F)c3)n2)cc1 | - | 0 | 95 | 96 | 97 | 98 | 99 | 101 | 97 | 95
C(=N\Nc1nc(-c2ccccc2)cs1)/c1ccco1 | 0 | 0 | 54 | 0 | 72 | 65 | 66 | 87 | 0 | 58
O=C(O)c1ccc(N/N=C/c2ccc(-c3cc(Cl)ccc3Cl)o2)cc1 | 0 | 0 | 53 | 0 | 76 | 0 | 85 | 86 | 0 | 0
COc1ccc(C(=O)OCC(=O)Nc2cccc(C(C)=O)c2)c(OC)c1OC | 0 | 0 | 0 | 0 | 0 | - | - | - | - | -
CCOc1ccc2nc(NC(=O)c3ccccn3)sc2c1 | 0 | 0 | 94 | 98 | 97 | 0 | 78 | 85 | 87 | 0
COc1cc(OC)cc(C(=O)N=c2sc3ccccc3n2C)c1 | 0 | 0 | 0 | 51.0 | 0 | 0 | 0 | 0 | 0 | 0
CC(=O)Nc1nc2cc3c(cc2s1)OCO3 | 0 | 0 | 0 | 56 | 68 | 0 | 53 | 86 | 83 | 0
